Source: PubChem BioAssay (NCI)
This is part of a sample that, as a whole, favours compounds with a hit. Of some 83,000 tested, about 20% had one in any assay.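 Percent growth is the endpoint: 0 to 100 indicates growth inhibition (40 means 60% inhibition), 0 means no net growth, and negative values indicate cell death.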 Calls of active or inactive are those of the source. How the source made its calls: active means growth percent below 10; inactive means the rest.

Assays:
Assay in all cases: NCI-60 one-dose screen, 48 h (100 = growth as untreated, 0 = no growth, -100 = all killed)
Conditions in all cases: 10 µM unless noted
DU-145 prostate = test system: DU-145 prostate
K-562 leukemia = test system: K-562 leukemia
MALME-3M melanoma = test system: MALME-3M melanoma
MDA-MB-231 breast = test system: MDA-MB-231 breast
RXF 393 renal = test system: RXF 393 renal
SF-268 CNS = test system: SF-268 CNS
SF-295 CNS = test system: SF-295 CNS
SF-539 CNS = test system: SF-539 CNS
UACC-257 melanoma = test system: UACC-257 melanoma
M14 melanoma = test system: M14 melanoma
HCT-15 colon = test system: HCT-15 colon
HT29 colon = test system: HT29 colon
SNB-75 CNS = test system: SNB-75 CNS
SNB-19 CNS = test system: SNB-19 CNS
U251 CNS = test system: U251 CNS
PC-3 prostate = test system: PC-3 prostate
SK-MEL-5 melanoma = test system: SK-MEL-5 melanoma
UACC-62 melanoma = test system: UACC-62 melanoma
LOX IMVI melanoma = test system: LOX IMVI melanoma
SK-MEL-28 melanoma = test system: SK-MEL-28 melanoma

Measured: growth

Cc1ccc(S(=O)(=O)NC(CCC(=O)Nc2ccc(Cl)cc2)C(=O)Nc2ccc(Cl)cc2)cc1 (stereo not given)
inactive: DU-145 prostate 45.8% | MALME-3M melanoma 14.2% | RXF 393 renal 22.9% | SF-268 CNS 38.8% | SF-295 CNS 10.5% | UACC-257 melanoma 45.6% | M14 melanoma 32.2% | HCT-15 colon 18.9% | HT29 colon 14.2% | SNB-19 CNS 14.1% | U251 CNS 12.5% | PC-3 prostate 17.8% | SK-MEL-5 melanoma 21.2% | SK-MEL-28 melanoma 64.3%
active: K-562 leukemia 2.8% | MDA-MB-231 breast -5.94% | SF-539 CNS -20.5% | SNB-75 CNS -17.2% | UACC-62 melanoma 2.47% | LOX IMVI melanoma 6.06%

COc1ccc(Nc2ncnc3c2sc2nc(C)cc(C)c23)cc1
inactive: DU-145 prostate 102% | K-562 leukemia 101% | MALME-3M melanoma 94.5% | MDA-MB-231 breast 102% | RXF 393 renal 104% | SF-268 CNS 94.3% | SF-295 CNS 112% | SF-539 CNS 94.6% | UACC-257 melanoma 93.2% | M14 melanoma 102% | HCT-15 colon 96% | HT29 colon 105% | SNB-75 CNS 74.4% | SNB-19 CNS 99.2% | U251 CNS 103% | PC-3 prostate 92.7% | SK-MEL-5 melanoma 99.8% | UACC-62 melanoma 100% | LOX IMVI melanoma 96.7% | SK-MEL-28 melanoma 105%

O=C1/C(=C\c2cccn2Cc2ccc(F)cc2)c2ccccc2N1c1c(Cl)cccc1Cl
inactive: DU-145 prostate 91.2% | K-562 leukemia 70.8% | MALME-3M melanoma 87.6% | MDA-MB-231 breast 75% | RXF 393 renal 81.5% | SF-268 CNS 79.9% | SF-295 CNS 81.9% | SF-539 CNS 87.5% | UACC-257 melanoma 90.3% | M14 melanoma 94.9% | HCT-15 colon 56.2% | HT29 colon 81.5% | SNB-75 CNS 68.4% | SNB-19 CNS 81.3% | U251 CNS 75.7% | PC-3 prostate 52% | SK-MEL-5 melanoma 57.7% | UACC-62 melanoma 62% | LOX IMVI melanoma 91.1% | SK-MEL-28 melanoma 87.4%

O=C(/C=C/c1cn(-c2ccccc2)nc1-c1cccc(Nc2ccnc3cc(Cl)ccc23)c1)c1ccc2c(c1)OCO2
inactive: DU-145 prostate 76.8% | K-562 leukemia 66.8% | MALME-3M melanoma 38% | MDA-MB-231 breast 72.7% | RXF 393 renal 95.2% | SF-268 CNS 89.7% | SF-295 CNS 115% | SF-539 CNS 95.7% | UACC-257 melanoma 95% | M14 melanoma 111% | HCT-15 colon 91.9% | HT29 colon 114% | SNB-75 CNS 101% | SNB-19 CNS 104% | U251 CNS 89.1% | PC-3 prostate 96.6% | SK-MEL-5 melanoma 85.3% | UACC-62 melanoma 104% | LOX IMVI melanoma 94.1% | SK-MEL-28 melanoma 82.7%

CNC(=O)c1cc(Oc2ccc(NC(=O)c3[nH]c(SC)nc3-c3ccc(F)cc3)cc2)ccn1
active: K-562 leukemia 7.07% | MALME-3M melanoma -7.31% | UACC-62 melanoma 5.44%
inactive: DU-145 prostate 59.6% | MDA-MB-231 breast 62.9% | RXF 393 renal 70.9% | SF-268 CNS 72.5% | SF-295 CNS 46.3% | SF-539 CNS 65.5% | UACC-257 melanoma 33.1% | M14 melanoma 12.7% | HCT-15 colon 72.5% | HT29 colon 12.8% | SNB-75 CNS 78.7% | SNB-19 CNS 99.3% | U251 CNS 84.6% | PC-3 prostate 33.2% | SK-MEL-5 melanoma 23.3% | LOX IMVI melanoma 57.7% | SK-MEL-28 melanoma 22.3%

COc1ccccc1NC(=O)OCC12COCN1COC2
inactive: DU-145 prostate 112% | K-562 leukemia 104% | MALME-3M melanoma 103% | MDA-MB-231 breast 102% | RXF 393 renal 108% | SF-268 CNS 106% | SF-295 CNS 103% | SF-539 CNS 103% | UACC-257 melanoma 89.9% | M14 melanoma 104% | HCT-15 colon 97.2% | HT29 colon 109% | SNB-75 CNS 97.6% | SNB-19 CNS 94.4% | U251 CNS 91.1% | PC-3 prostate 101% | SK-MEL-5 melanoma 99.5% | UACC-62 melanoma 99.7% | LOX IMVI melanoma 107% | SK-MEL-28 melanoma 108%

Clc1ccc2c(c1)-n1cccc1C(c1ccc3ccccc3c1)=NC2
inactive: DU-145 prostate 115% | K-562 leukemia 49.4% | MALME-3M melanoma 97.8% | MDA-MB-231 breast 120% | RXF 393 renal 96.1% | SF-268 CNS 109% | SF-295 CNS 80.6% | SF-539 CNS 103% | UACC-257 melanoma 100% | M14 melanoma 87.8% | HCT-15 colon 77.2% | HT29 colon 74.1% | SNB-75 CNS 83.2% | SNB-19 CNS 79.1% | U251 CNS 95.6% | PC-3 prostate 79.8% | SK-MEL-5 melanoma 95.8% | UACC-62 melanoma 78.3% | LOX IMVI melanoma 112% | SK-MEL-28 melanoma 100%

COc1ccc(C(=O)c2cc(C)c(OC)c(C)c2)cc1OC(=O)CCl
active: DU-145 prostate 9.37% | K-562 leukemia 4.66% | SF-539 CNS -26.1% | M14 melanoma 0.344% | U251 CNS 6.71% | SK-MEL-5 melanoma -18.4%
inactive: MALME-3M melanoma 63.1% | MDA-MB-231 breast 22.9% | RXF 393 renal 37.7% | SF-268 CNS 27.6% | SF-295 CNS 11.8% | UACC-257 melanoma 56.8% | HCT-15 colon 13.1% | HT29 colon 13.3% | SNB-75 CNS 69.8% | SNB-19 CNS 30.8% | PC-3 prostate 25.9% | UACC-62 melanoma 41.8% | LOX IMVI melanoma 18.9% | SK-MEL-28 melanoma 57.5%

Cc1cc(C)c2c(n1)sc1c(Nc3ccc(O)cc3)ncnc12
inactive: DU-145 prostate 21.3% | K-562 leukemia 45.1% | MALME-3M melanoma 63.9% | MDA-MB-231 breast 59% | RXF 393 renal 32% | SF-268 CNS 19.3% | SF-295 CNS 18.3% | UACC-257 melanoma 38.7% | HCT-15 colon 51.7% | HT29 colon 40% | SNB-75 CNS 50.4% | SNB-19 CNS 31% | U251 CNS 26.6% | PC-3 prostate 47.2% | SK-MEL-5 melanoma 25.6% | UACC-62 melanoma 16.1% | LOX IMVI melanoma 13.1% | SK-MEL-28 melanoma 77.7%
active: SF-539 CNS 3.84% | M14 melanoma -21.5%

CN(C)CCOc1nc2c3cccnc3cc(-c3cccc(Cl)c3)c2c2ncccc12
active: K-562 leukemia -21% | MALME-3M melanoma -90.4% | MDA-MB-231 breast -11.5% | RXF 393 renal -87.4% | UACC-257 melanoma -57.5% | M14 melanoma -82.1% | HCT-15 colon -10.9% | HT29 colon 1.5% | SK-MEL-5 melanoma 1.23% | UACC-62 melanoma -75.6% | LOX IMVI melanoma -94.5% | SK-MEL-28 melanoma -81.6%
inactive: DU-145 prostate 14.3% | SF-268 CNS 27.4% | SF-295 CNS 27.9% | SF-539 CNS 36.3% | SNB-75 CNS 38.2% | SNB-19 CNS 26.4% | U251 CNS 11.2% | PC-3 prostate 22.4%

CC(=O)N1N=C(c2ccc(C)cc2)CC1c1cn(-c2ccccc2)nc1-c1cccc(Nc2ccnc3cc(Cl)ccc23)c1 (stereo not given)
inactive: DU-145 prostate 34.3% | K-562 leukemia 15.1% | MDA-MB-231 breast 58.9% | RXF 393 renal 67.8% | SF-268 CNS 73.7% | SF-295 CNS 109% | SF-539 CNS 99.4% | UACC-257 melanoma 106% | M14 melanoma 87.3% | HCT-15 colon 62.2% | HT29 colon 47.7% | SNB-75 CNS 102% | SNB-19 CNS 83.4% | U251 CNS 14.9% | PC-3 prostate 99.8% | SK-MEL-5 melanoma 73.8% | UACC-62 melanoma 82.2% | LOX IMVI melanoma 10.4% | SK-MEL-28 melanoma 51.9%
active: MALME-3M melanoma -2.79%

Cc1n(Cc2ccc3ccccc3n2)cc[n+]1Cc1ccc2ccccc2c1
inactive: DU-145 prostate 26.6% | K-562 leukemia 11.5% | SF-268 CNS 20.8% | SF-539 CNS 14.3% | M14 melanoma 18.2% | HCT-15 colon 86.8% | U251 CNS 14% | PC-3 prostate 10.4% | SK-MEL-28 melanoma 16.1%
active: MALME-3M melanoma -30.2% | MDA-MB-231 breast 2.1% | RXF 393 renal 9.37% | SF-295 CNS 9.7% | UACC-257 melanoma -15.1% | HT29 colon 6.64% | SNB-75 CNS -2.2% | SNB-19 CNS 7.14% | SK-MEL-5 melanoma -87.6% | UACC-62 melanoma -26.6% | LOX IMVI melanoma -43.7%

O=c1[nH]c2cc(Cl)c(Cl)cc2o1
inactive: DU-145 prostate 113% | K-562 leukemia 102% | MALME-3M melanoma 117% | MDA-MB-231 breast 100% | RXF 393 renal 135% | SF-268 CNS 103% | SF-295 CNS 55.9% | SF-539 CNS 105% | UACC-257 melanoma 114% | M14 melanoma 105% | HCT-15 colon 101% | HT29 colon 112% | SNB-75 CNS 92.5% | SNB-19 CNS 109% | U251 CNS 95.1% | PC-3 prostate 64.6% | SK-MEL-5 melanoma 115% | UACC-62 melanoma 92.8% | LOX IMVI melanoma 99.4% | SK-MEL-28 melanoma 116%

CCOc1ccc([C@@H]2[C@@H](Oc3ccccc3)C(=O)N2c2cc(OC)c(OC)c(OC)c2)cc1
inactive: DU-145 prostate 12.5% | MALME-3M melanoma 71.8% | MDA-MB-231 breast 10.1% | RXF 393 renal 14.1% | SF-268 CNS 33.9% | SF-295 CNS 13.1% | UACC-257 melanoma 73.7% | HCT-15 colon 10.8% | SNB-75 CNS 65.6% | SNB-19 CNS 35.4% | U251 CNS 21.7% | PC-3 prostate 25.6% | UACC-62 melanoma 26% | LOX IMVI melanoma 26.7% | SK-MEL-28 melanoma 64.8%
active: K-562 leukemia 6.3% | SF-539 CNS -12.9% | M14 melanoma 4.74% | HT29 colon 5.82% | SK-MEL-5 melanoma -18.7%

Cc1ccc(C2CC(c3cccs3)=NN2c2ccc(S(N)(=O)=O)cc2)s1 (stereo not given)
inactive: DU-145 prostate 99.2% | K-562 leukemia 77.9% | MALME-3M melanoma 79.4% | MDA-MB-231 breast 91.6% | RXF 393 renal 93.1% | SF-268 CNS 96.5% | SF-295 CNS 98.3% | SF-539 CNS 104% | UACC-257 melanoma 36.3% | M14 melanoma 81.9% | HCT-15 colon 80.8% | HT29 colon 86.5% | SNB-75 CNS 74.5% | SNB-19 CNS 84.8% | U251 CNS 78.5% | PC-3 prostate 56.4% | SK-MEL-5 melanoma 65.7% | UACC-62 melanoma 44.1% | LOX IMVI melanoma 104% | SK-MEL-28 melanoma 64.9%
